Activity calls are given as the source filed them. Rule for the calls: active = hit-call score of the fitted dose curve at least 0.9, where 1 is the maximum; inactive = score below 0.9.
Columns and labels:
[1] = ATG_GLI_CIS: Attagene CIS-FACTORIAL HepG2 Assay for human Zinc Finger Protein GLI1 (AID 2282945); settings: HepG2, Attagene cis-factorial reporter mRNA, GLI element; actives raise or lower the signal
Procedure, shortened: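 Transiently transfected HepG2 cells report endogenous transcription factor activity via cis-element-driven reporter units. After 24 h compound exposure, reporter mRNA was measured by RT-PCR with capillary electrophoresis; bidirectional fitting against DMSO baseline.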

[2] = ATG_GRE_CIS: Attagene CIS-FACTORIAL HepG2 Assay for human Glucocorticoid Response Elements (GRE) (AID 2282947); settings: HepG2 GRE cis-reporter, Attagene multiplex mRNA; actives raise or lower the signal
Procedure, shortened: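 Fluorescence intensity of reporter-specific cDNA fragments, separated by capillary electrophoresis, provides the signal. Constructs carry cis-regulating promoters in transiently transfected HepG2 liver cells; 24 h incubation; fitting is bidirectional against DMSO.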

[3] = ATG_ISRE_CIS: Attagene CIS-FACTORIAL HepG2 Assay for human Interferon Regulatory Factor 1 (IRF1) binding to an Interferon-Stimulated Response Element (ISRE) (AID 2282948); settings: HepG2 ISRE cis-reporter (Attagene), mRNA transcription readout; actives raise or lower the signal
Procedure, shortened: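 Read-out: fluorescent RT-PCR products resolved by capillary electrophoresis, reporting endogenous transcription factor activity via ISRE-driven reporter mRNA in transfected HepG2 cells dosed for 24 h; gain or loss fitted relative to DMSO.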

[4] = ATG_M_32_CIS: Attagene CIS-FACTORIAL HepG2 Assay for M32 Transcription Factor (Internal Marker) (AID 2282949); settings: HepG2 Attagene cis-factorial M32 reporter, mRNA; actives raise or lower the signal;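 note: background control marker of the multiplexed CIS panel rather than a real target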
Procedure, shortened: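 HepG2 transfectants (cis-regulated reporter transcription units) dosed 24 h. Reporter mRNA by RT-PCR plus CE, analysed as gain or loss relative to DMSO.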

[5] = ATG_M_06_CIS: Attagene CIS-FACTORIAL HepG2 Assay for M06 Transcription Factor (Internal Marker) (AID 2282950); settings: HepG2 Attagene CIS-FACTORIAL M06 internal marker reporter; actives raise or lower the signal
Procedure, shortened: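 Cells (HepG2, transiently carrying cis-driven reporter units) receive chemical for 24 h before RNA isolation. Reporter cDNA is PCR-amplified, FAM-labelled by primer extension, HpaI-digested and sized on a capillary analyser.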

[6] = molecular target: Hypoxia-inducible factor 1-alpha (Homo sapiens) (UniProt Q16665); test: ATG_HIF1a_CIS: Attagene CIS-FACTORIAL HepG2 Assay for human Hypoxia Inducible Factor 1 (HIF1A) (AID 2282951); settings: HepG2 Attagene cis-factorial HIF1a reporter transcription; actives raise or lower the signal
Chain of Hypoxia-inducible factor 1-alpha (Homo sapiens) (Q16665 whole entry, looked up): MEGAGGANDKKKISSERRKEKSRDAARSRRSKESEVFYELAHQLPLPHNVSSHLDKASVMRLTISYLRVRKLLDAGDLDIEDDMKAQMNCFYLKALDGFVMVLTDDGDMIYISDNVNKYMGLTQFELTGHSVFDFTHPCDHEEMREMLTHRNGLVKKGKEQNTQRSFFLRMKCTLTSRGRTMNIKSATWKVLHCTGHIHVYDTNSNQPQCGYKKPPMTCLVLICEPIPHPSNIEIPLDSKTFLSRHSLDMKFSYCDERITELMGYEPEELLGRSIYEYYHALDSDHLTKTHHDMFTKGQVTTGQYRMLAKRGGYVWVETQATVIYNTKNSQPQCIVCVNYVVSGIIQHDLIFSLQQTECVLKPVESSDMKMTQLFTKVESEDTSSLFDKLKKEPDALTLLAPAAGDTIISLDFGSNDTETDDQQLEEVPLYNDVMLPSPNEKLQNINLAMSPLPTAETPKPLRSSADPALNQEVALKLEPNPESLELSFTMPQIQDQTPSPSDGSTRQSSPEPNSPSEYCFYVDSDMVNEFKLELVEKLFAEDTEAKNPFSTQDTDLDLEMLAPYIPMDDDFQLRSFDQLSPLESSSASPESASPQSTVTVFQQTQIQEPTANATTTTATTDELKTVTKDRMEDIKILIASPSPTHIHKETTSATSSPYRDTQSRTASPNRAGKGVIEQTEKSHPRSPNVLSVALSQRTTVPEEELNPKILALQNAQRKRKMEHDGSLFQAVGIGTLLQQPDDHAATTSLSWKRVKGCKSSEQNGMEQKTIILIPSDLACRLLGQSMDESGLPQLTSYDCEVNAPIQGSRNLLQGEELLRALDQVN
Procedure, shortened: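 HepG2 cells transiently transfected with multiplexed cis-promoter reporter units; reporter mRNA read 24 h after dosing by RT-PCR, 6-FAM primer-extension labelling, HpaI digestion and capillary electrophoresis. Bidirectional fit versus DMSO baseline.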

[7] = molecular target: Hepatocyte nuclear factor 6 (Homo sapiens) (UniProt Q9UBC0); test: ATG_HNF6_CIS: Attagene CIS-FACTORIAL HepG2 Assay for human Hepatocyte Nuclear Factor 6 (HNF6) (AID 2282952); settings: HepG2 Attagene cis-factorial HNF6 reporter transcription; actives raise or lower the signal
Chain of Hepatocyte nuclear factor 6 (Homo sapiens) (Q9UBC0 whole entry, looked up, the tested form may be a part): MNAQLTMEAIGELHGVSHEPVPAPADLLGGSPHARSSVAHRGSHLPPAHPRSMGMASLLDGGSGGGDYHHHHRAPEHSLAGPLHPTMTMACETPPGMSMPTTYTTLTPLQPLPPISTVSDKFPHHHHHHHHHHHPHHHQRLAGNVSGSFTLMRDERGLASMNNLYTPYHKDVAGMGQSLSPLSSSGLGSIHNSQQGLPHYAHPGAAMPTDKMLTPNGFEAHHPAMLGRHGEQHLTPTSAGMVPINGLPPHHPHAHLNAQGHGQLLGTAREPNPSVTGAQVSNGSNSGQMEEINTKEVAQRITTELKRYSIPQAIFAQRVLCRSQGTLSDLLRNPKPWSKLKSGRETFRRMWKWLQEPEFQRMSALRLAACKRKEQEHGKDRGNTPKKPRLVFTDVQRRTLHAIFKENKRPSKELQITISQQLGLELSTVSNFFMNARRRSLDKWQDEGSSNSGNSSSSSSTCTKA
Procedure, shortened: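 First, HepG2 cells were transfected with the multiplexed cis reporter library and dosed with chemical for 24 h. Next, RNA was reverse-transcribed, PCR-amplified and fluorescently labelled. Finally, HpaI-digested fragments were read by capillary electrophoresis.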

[8] = molecular target: Heat shock factor protein 1 (Homo sapiens) (UniProt Q00613); test: ATG_HSE_CIS: Attagene CIS-FACTORIAL HepG2 Assay for human Heat Shock Transcription Factor 1 (HSE) (AID 2282953); settings: HepG2 HSE cis-reporter, Attagene RNA transcription; actives raise or lower the signal
Chain of Heat shock factor protein 1 (Homo sapiens) (Q00613 whole entry, looked up): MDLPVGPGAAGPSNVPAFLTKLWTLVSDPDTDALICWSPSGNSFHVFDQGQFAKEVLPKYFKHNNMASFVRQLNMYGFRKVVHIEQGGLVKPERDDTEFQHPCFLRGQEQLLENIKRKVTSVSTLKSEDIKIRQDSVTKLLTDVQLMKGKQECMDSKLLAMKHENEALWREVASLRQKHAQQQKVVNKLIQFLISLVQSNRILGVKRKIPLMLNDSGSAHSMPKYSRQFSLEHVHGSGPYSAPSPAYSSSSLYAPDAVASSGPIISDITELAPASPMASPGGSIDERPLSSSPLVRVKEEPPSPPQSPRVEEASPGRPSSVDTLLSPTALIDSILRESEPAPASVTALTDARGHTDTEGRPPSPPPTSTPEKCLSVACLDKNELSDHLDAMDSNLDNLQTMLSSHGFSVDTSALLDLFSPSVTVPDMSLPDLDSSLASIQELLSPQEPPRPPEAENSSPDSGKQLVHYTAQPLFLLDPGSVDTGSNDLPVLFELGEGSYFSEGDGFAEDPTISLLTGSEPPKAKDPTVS
Procedure, shortened: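 Liver-derived HepG2 cells carry transiently introduced multiple reporter units governed by cis promoters. Reporter RNA measured 24 h post-dose through reverse transcription, PCR amplification, fluorescent labelling and capillary electrophoresis, normalised to DMSO.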

[9] = ATG_MRE_CIS: Attagene CIS-FACTORIAL HepG2 Assay for human Metal Responsive Element (MRE) (AID 2282954); settings: HepG2 MRE cis-reporter transcription, Attagene multiplex; actives raise or lower the signal
Procedure, shortened: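 Measured here is mRNA induction from an MRE cis-element reporter in HepG2 after 24 h, quantified by fluorescence of labelled RT-PCR products on capillary electrophoresis; gain- and loss-of-signal fits use DMSO as baseline.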

[10] = ATG_PBREM_CIS: Attagene CIS-FACTORIAL HepG2 Assay for human Phenobarbital-responsive Enhancer Module (PBREM) (AID 2282955); settings: HepG2 PBREM cis-reporter, Attagene multiplexed transcription; actives raise or lower the signal
Procedure, shortened: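 HepG2 cells transiently transfected with multiple cis-regulated reporter transcription units; endogenous factor activity at the PBREM element measured as reporter mRNA 24 h after dosing, via RT-PCR and capillary electrophoresis of fluorescent fragments; bidirectional fitting versus DMSO.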

[11] = molecular target: Paired box protein Pax-6 (Homo sapiens) (UniProt P26367); test: ATG_Pax6_CIS: Attagene CIS-FACTORIAL HepG2 Assay for human Paired Box 6 (PAX6) (AID 2282956); settings: HepG2 CIS-FACTORIAL PAX6 reporter transcription, RNA readout; actives raise or lower the signal
Chain of Paired box protein Pax-6 (Homo sapiens) (P26367 whole entry, looked up): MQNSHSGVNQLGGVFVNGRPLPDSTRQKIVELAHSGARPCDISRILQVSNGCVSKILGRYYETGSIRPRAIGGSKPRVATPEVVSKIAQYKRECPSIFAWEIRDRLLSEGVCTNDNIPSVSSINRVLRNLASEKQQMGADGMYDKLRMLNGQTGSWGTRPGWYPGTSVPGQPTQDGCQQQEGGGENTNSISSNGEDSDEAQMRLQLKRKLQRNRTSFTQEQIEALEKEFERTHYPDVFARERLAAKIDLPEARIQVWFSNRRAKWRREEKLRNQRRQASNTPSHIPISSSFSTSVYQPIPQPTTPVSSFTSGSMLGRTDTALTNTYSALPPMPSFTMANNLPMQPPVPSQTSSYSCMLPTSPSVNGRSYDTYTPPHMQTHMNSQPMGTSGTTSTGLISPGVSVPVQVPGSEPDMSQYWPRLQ
Procedure, shortened: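 Readout: reporter transcript fluorescence after RT-PCR and capillary electrophoresis. Cells: HepG2, transiently transfected with cis-regulated MRTUs. Exposure 24 h. Gain or loss of signal fitted bidirectionally relative to DMSO.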

[12] = ATG_PXRE_CIS: Attagene CIS-FACTORIAL HepG2 Assay for human Pregnane X Receptor Element (PXRE) (AID 2282957); settings: HepG2 Attagene CIS-FACTORIAL PXRE reporter, mRNA; actives raise or lower the signal
Procedure, shortened: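 After a 24 h chemical incubation, total RNA from transfected HepG2 cells was reverse-transcribed and reporter cDNA amplified, FAM-labeled, HpaI-digested and sized by capillary electrophoresis. DMSO served as baseline for bidirectional curve fitting.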

[13] = ATG_PPRE_CIS: Attagene CIS-FACTORIAL HepG2 Assay for human Peroxisome Proliferator-activated Response Element (PPRE) (AID 2282958); settings: HepG2 PPRE cis-element reporter, Attagene transcription factor profiling; actives raise or lower the signal
Procedure, shortened: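 HepG2 cells transiently transfected with multiplexed cis-element reporter units measure endogenous transcription factor activity. After 24 h compound exposure, reporter mRNA is quantified by RT-PCR, 6-FAM labeling, HpaI digestion and capillary electrophoresis; bidirectional fits are made against DMSO baseline.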

[14] = ATG_Sox_CIS: Attagene CIS-FACTORIAL HepG2 Assay for human SRY-box transcription factor (SOX) (AID 2282960); settings: HepG2 Attagene cis-factorial SOX reporter, mRNA; actives raise or lower the signal
Procedure, shortened: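 HepG2 cells transiently transfected with cis-element-driven multiple reporter transcription units, dosed 24 h; reporter mRNA measured by RT-PCR, FAM labelling, HpaI digestion and capillary electrophoresis. Bidirectional fit versus DMSO baseline.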

[15] = molecular target: Transcription factor Sp1 (Homo sapiens) (UniProt P08047); test: ATG_Sp1_CIS: Attagene CIS-FACTORIAL HepG2 Assay for human Specificity Protein 1 (Sp1) (AID 2282961); settings: HepG2 Sp1 cis-reporter transcription, actives raise or lower the signal
Chain of Transcription factor Sp1 (Homo sapiens) (P08047 whole entry, looked up): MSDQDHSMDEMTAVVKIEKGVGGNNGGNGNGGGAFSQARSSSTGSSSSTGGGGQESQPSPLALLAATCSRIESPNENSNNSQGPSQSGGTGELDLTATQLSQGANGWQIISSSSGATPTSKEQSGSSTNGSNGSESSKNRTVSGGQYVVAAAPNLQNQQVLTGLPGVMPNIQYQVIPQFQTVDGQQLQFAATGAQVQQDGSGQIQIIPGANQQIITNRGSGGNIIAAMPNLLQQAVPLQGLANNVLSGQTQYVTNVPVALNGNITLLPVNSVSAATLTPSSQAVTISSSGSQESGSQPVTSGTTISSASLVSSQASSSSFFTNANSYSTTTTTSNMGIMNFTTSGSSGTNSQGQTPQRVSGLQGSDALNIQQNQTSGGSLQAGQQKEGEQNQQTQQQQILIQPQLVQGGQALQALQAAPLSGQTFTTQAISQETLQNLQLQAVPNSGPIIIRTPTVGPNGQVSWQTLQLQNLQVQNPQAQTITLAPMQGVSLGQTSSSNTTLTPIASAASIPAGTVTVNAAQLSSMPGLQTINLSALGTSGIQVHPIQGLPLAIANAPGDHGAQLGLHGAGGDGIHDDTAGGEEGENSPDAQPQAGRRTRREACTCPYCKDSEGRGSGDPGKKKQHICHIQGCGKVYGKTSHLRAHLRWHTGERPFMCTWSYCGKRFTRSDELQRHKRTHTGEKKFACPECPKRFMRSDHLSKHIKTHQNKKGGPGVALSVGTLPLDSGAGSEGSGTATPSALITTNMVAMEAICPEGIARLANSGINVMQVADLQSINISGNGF
Procedure, shortened: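 HepG2 cells transiently transfected with multiple reporter transcription units driven by cis-regulatory elements; Sp1-responsive reporter mRNA measured 24 h after dosing by RT-PCR and capillary electrophoresis fluorescence, fitted bidirectionally against DMSO baseline.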

[16] = ATG_SREBP_CIS: Attagene CIS-FACTORIAL HepG2 Assay for human Sterol Regulatory Element Binding (SREBP) (AID 2282962); settings: HepG2 Attagene cis-factorial SREBP reporter, mRNA; actives raise or lower the signal
Procedure, shortened: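 Readout: fluorescent reporter-transcript peaks resolved by capillary electrophoresis after RT-PCR. Cells were human HepG2 carrying transfected cis-promoter reporter constructs, dosed for 24 h. Gain or loss of signal was fitted against DMSO controls.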

[17] = molecular target: Signal transducer and activator of transcription 3 (Homo sapiens) (UniProt P40763); test: ATG_STAT3_CIS: Attagene CIS-FACTORIAL HepG2 Assay for human Signal Transducer and Activator of Transcription 3 (STAT3) (AID 2282963); settings: HepG2, Attagene cis-factorial STAT3 reporter transcription; actives raise or lower the signal
Chain of Signal transducer and activator of transcription 3 (Homo sapiens) (P40763 whole entry, looked up, the tested form may be a part): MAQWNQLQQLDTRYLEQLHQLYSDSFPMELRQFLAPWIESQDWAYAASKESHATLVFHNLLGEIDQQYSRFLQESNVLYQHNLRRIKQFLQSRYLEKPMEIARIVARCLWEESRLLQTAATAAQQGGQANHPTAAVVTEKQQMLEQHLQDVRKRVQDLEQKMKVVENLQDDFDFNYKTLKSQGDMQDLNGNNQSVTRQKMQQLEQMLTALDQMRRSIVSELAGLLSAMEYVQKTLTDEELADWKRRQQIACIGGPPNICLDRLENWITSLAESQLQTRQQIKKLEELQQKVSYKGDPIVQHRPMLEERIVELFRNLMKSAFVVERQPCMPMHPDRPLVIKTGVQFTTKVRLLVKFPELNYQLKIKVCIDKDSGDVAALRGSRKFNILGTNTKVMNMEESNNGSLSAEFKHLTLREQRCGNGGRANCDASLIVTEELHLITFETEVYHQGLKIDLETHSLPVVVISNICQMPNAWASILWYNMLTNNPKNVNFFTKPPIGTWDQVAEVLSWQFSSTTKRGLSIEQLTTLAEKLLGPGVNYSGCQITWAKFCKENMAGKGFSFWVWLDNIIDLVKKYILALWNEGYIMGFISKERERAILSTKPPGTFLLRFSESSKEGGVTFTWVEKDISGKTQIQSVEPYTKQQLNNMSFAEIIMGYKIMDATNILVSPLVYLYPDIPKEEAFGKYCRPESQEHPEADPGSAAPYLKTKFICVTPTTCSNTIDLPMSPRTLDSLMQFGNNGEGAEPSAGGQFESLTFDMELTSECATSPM
Procedure, shortened: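 Fluorescence intensity of 6-FAM-labelled reporter fragments, separated by capillary electrophoresis after RT-PCR, gave the signal. Cells were HepG2 transfected with cis-element reporter units and treated 24 h; fitting was bidirectional relative to DMSO.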

[18] = ATG_TA_CIS: Attagene CIS-FACTORIAL HepG2 Assay for human TA Basal Promoter (AID 2282964); settings: HepG2 Attagene CIS-factorial TA basal promoter reporter; actives raise or lower the signal
Procedure, shortened: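 Background internal-marker endpoint from a 52-component HepG2 cis-reporter panel. Cells treated 24 h; reporter transcripts quantified via RT-PCR and CE fluorescence against DMSO baseline.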

[19] = ATG_RORE_CIS: Attagene CIS-FACTORIAL HepG2 Assay for human RAR-related Orphan Receptor Element (RORE) (AID 2282959); settings: HepG2 Attagene cis-factorial RORE reporter, mRNA; actives raise or lower the signal
Procedure, shortened: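 HepG2 cells transiently transfected with multiple cis-element reporter transcription units, exposed to chemical for 24 h. Reporter mRNA quantified by RT-PCR, 6-FAM primer-extension labeling, HpaI digestion and capillary electrophoresis; bidirectional fit versus DMSO baseline.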

Measured: AC50

C1COCO1
not listed: [19]
inactive: all other assays above

[Na+]
not listed: [13] | [19]
inactive: all other assays above

CCCCCCCCCCOC(=O)c1ccccc1C(=O)OCCCCCCCC
active: [12] 3.87 µM
inactive: all other assays above

NC(N)=NC(N)=NCCc1ccccc1
not listed: [10]
inactive: all other assays above
